These results are taken from PubChem BioAssay (EPA / NIEHS).

Test [1] is described as follows: ATG_TAL_CIS: Attagene CIS-FACTORIAL HepG2 Assay for human TAL Basal Promoter (AID 2282966; active = hit-call score of the fitted dose curve at least 0.9, where 1 is the maximum; inactive = score below 0.9;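 also: background control endpoint measuring basal TAL promoter reporter mRNA not a specific factor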). Particulars: HepG2 Attagene cis-factorial TAL promoter reporter; actives raise or lower the signal. The procedure, abridged:
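Steps: transfect HepG2 with multiple reporter transcription units; dose 24 h; isolate RNA, reverse-transcribe, PCR-amplify, label with 6-FAM, digest with HpaI; resolve by capillary electrophoresis. Bidirectional fitting against DMSO baseline.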

Test [2] is described as follows: ATG_TGFb_CIS: Attagene CIS-FACTORIAL HepG2 Assay for human Transforming Growth Factor (TGF) (AID 2282967; active = hit-call score of the fitted dose curve at least 0.9, where 1 is the maximum; inactive = score below 0.9). Particulars: HepG2 Attagene CIS TGFb reporter, mRNA transcription; actives raise or lower the signal. In a few lines: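 Transient MRTU transfection of HepG2 (FuGene 6). Dose 24 h. TriZol RNA, oligo(dT) RT, PCR, 6-FAM primer extension, HpaI cut, CE. Bidirectional fit, DMSO = baseline.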

Test [3] can be described thus: ATG_VDRE_CIS: Attagene CIS-FACTORIAL HepG2 Assay for human Vitamin D Receptor Element (VDRE) (AID 2282968; active = hit-call score of the fitted dose curve at least 0.9, where 1 is the maximum; inactive = score below 0.9). The settings on record: HepG2 VDRE cis-reporter transcription, actives raise or lower the signal. The procedure, abridged:
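Cell-based multiplexed reporter format in human liver HepG2 cells, 24 h post-dose. Fluorescence from capillary electrophoresis of reporter cDNA gives the signal, with DMSO as negative control and baseline.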

Test [4] has as its target Nuclear receptor subfamily 1 group I member 3 (Homo sapiens) (UniProt Q14994). The test is described as follows: ATG_CAR_TRANS: Attagene TRANS-FACTORIAL HepG2 Assay for human Constitutive Androstane Receptor (CAR) (AID 2282969).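 Also: activators raise reporter mRNA above DMSO so AC50 marks induction.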 Particulars: HepG2 Attagene TRANS-FACTORIAL CAR reporter. In a few lines:
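HepG2 cells transiently transfected with GAL4-UAS reporter units; TRANS format reads activity of exogenous chimeric NR-Gal4 protein. After 24 h dosing, reporter mRNA quantified by RT-PCR, 6-FAM labelling and capillary electrophoresis; gain of signal fitted against DMSO.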

Test [5] concerns the target X-box-binding protein 1 (Homo sapiens) (UniProt P17861). Nature of the test: ATG_Xbp1_CIS: Attagene CIS-FACTORIAL HepG2 Assay for human X-box Binding Protein 1 (XBP1) (AID 2282972; active = hit-call score of the fitted dose curve at least 0.9, where 1 is the maximum; inactive = score below 0.9). Particulars: HepG2 XBP1 cis-element reporter, Attagene multiplex; actives raise or lower the signal. The procedure, abridged: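 HepG2 cells transiently transfected with multiple cis-element reporter units report endogenous TF activity; 24 h exposure, then reporter mRNA measured by RT-PCR, 6-FAM labelling, HpaI digestion and capillary electrophoresis. Bidirectional fitting versus DMSO.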

Test [6] can be described thus: ATG_GAL4_TRANS: Attagene TRANS-FACTORIAL HepG2 Assay for GAL4 (Internal Marker) (AID 2282976). The settings on record: HepG2 Attagene TRANS GAL4 internal marker reporter. The procedure, abridged:
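Liver HepG2 line bearing multiplexed GAL4-UAS reporter constructs; 24 h chemical treatment. Transcripts were quantified as fluorescent fragments on capillary electrophoresis after RT-PCR and HpaI cut, with activity fitted upward from DMSO.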

For test [7], the target named is Glucocorticoid receptor (Homo sapiens) (UniProt P04150). Nature of the test: ATG_GR_TRANS: Attagene TRANS-FACTORIAL HepG2 Assay for human Glucocorticoid Receptor (GR) (AID 2282978).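 Also: activators score as hits since higher reporter transcript over DMSO is fitted.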 Particulars: HepG2 Attagene TRANS GR reporter, mRNA transcription. In a few lines: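 Fluorescent capillary-electrophoresis quantitation of reporter mRNA is the readout, taken 24 h after dosing human HepG2 cells carrying transiently transfected GAL4-UAS reporter units activated by chimeric NR-GAL4 fusions; activity scored as induction over DMSO.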

Test [8] deals with Bile acid receptor (Homo sapiens) (UniProt Q96RI1). The test is described as follows: ATG_FXR_TRANS: Attagene TRANS-FACTORIAL HepG2 Assay for Farnesoid X Receptor (FXR) (AID 2282979).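 Also: hits raise reporter mRNA above DMSO so AC50 marks FXR activation.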 The settings on record: HepG2 Attagene TRANS FXR-GAL4 reporter transcription. The procedure, abridged:
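After 24 h chemical treatment of transfected HepG2 cells, GAL4-UAS reporter transcripts driven by an exogenous FXR-GAL4 fusion were measured by RT-PCR and capillary electrophoresis. Increases over DMSO were fitted.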

The target in test [9] is Oxysterols receptor LXR-alpha (Homo sapiens) (UniProt Q13133). The test is described as follows: ATG_LXRa_TRANS: Attagene TRANS-FACTORIAL HepG2 Assay for human Liver X Receptor alpha (LXRa) (AID 2282980). The settings on record: HepG2 Attagene TRANS reporter, LXRa transactivation. In a few lines:
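In this multiplexed TRANS system, compounds act on HepG2 cells carrying GAL4-UAS reporter units and a receptor-GAL4 fusion for 24 h. Induced reporter RNA is amplified, fluorescently labelled and sized by capillary electrophoresis, with DMSO as baseline.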

The target in test [10] is Oxysterols receptor LXR-beta (Homo sapiens) (UniProt P55055). The test is described as follows: ATG_LXRb_TRANS: Attagene TRANS-FACTORIAL HepG2 Assay for human Liver X Receptor beta (LXRb) (AID 2282981). Particulars: HepG2 Attagene TRANS GAL4-LXRb reporter, mRNA. The procedure, abridged: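 Gain-of-signal mRNA reporter endpoint, DMSO as negative control. Transiently transfected HepG2 cells carrying the NR-Gal4 chimera and GAL4-UAS reporter units were treated 24 h; transcripts quantified by RT-PCR and capillary electrophoresis fluorescence.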

The target of test [11] is Hepatocyte nuclear factor 4-alpha (Homo sapiens) (UniProt P41235). Nature of the test: ATG_HNF4a_TRANS: Attagene TRANS-FACTORIAL HepG2 Assay for human Hepatocyte Nuclear Factor 4 alpha (HNF4a) (AID 2282982). Particulars: HepG2 HNF4a transactivation reporter, mRNA readout. The procedure, abridged:
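Gain-of-signal mRNA induction, relative to DMSO vehicle, was read after 24 h compound treatment of HepG2 cells bearing transfected GAL4-UAS reporters. Detection used RT-PCR, 6-FAM primer extension and capillary electrophoresis.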

Test [12] is described as follows: ATG_M_06_TRANS: Attagene TRANS-FACTORIAL HepG2 Assay for M06 Transcription Factor (Internal Marker) (AID 2282983). Particulars: HepG2 Attagene TRANS M06 internal marker reporter. In a few lines: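 Internal-marker background readout from a multiplexed TRANS reporter system in HepG2; 24 h dosing; mRNA induction quantified by RT-PCR plus capillary electrophoresis fluorescence; DMSO as negative control and baseline.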

Test [13] can be described thus: ATG_M_32_TRANS: Attagene TRANS-FACTORIAL HepG2 Assay for M32 Transcription Factor (Internal Marker) (AID 2282984). Particulars: HepG2 Attagene TRANS M32 internal marker reporter. In a few lines:
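Capillary electrophoresis of 6-FAM-labelled reporter fragments gives the signal; data fitted for gain over DMSO negative control. Source: HepG2 cells bearing transient multiple reporter transcription units, 24 h exposure.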

For test [14], the target named is Transcriptional activator Myb (Homo sapiens) (UniProt P10242). Nature of the test: ATG_Myb_CIS: Attagene CIS-FACTORIAL HepG2 Assay for human Myeloblastosis (Myb) Proto-Oncogene Transcription Factor (AID 2282986; active = hit-call score of the fitted dose curve at least 0.9, where 1 is the maximum; inactive = score below 0.9). The settings on record: HepG2 Attagene CIS-FACTORIAL Myb reporter transcription; actives raise or lower the signal. In a few lines: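 Reporter transcript levels, quantified by fluorescent RT-PCR and capillary electrophoresis, serve as the read-out. Transfected HepG2 cells carrying cis-promoter reporter units are dosed for 24 hours, and curves are fitted bidirectionally against DMSO controls.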

Test [15] deals with Nuclear respiratory factor 1 (Homo sapiens) (UniProt Q16656). The test is described as follows: ATG_NRF1_CIS: Attagene CIS-FACTORIAL HepG2 Assay for human Nuclear Respiratory Factor 1 (NRF1) Orphan Gene (AID 2282987; active = hit-call score of the fitted dose curve at least 0.9, where 1 is the maximum; inactive = score below 0.9). Particulars: HepG2 NRF1 cis-element reporter, Attagene multiplex; actives raise or lower the signal. The procedure, abridged:
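Multiplexed cis-reporter assay, HepG2 cells, 24 h treatment. Total RNA → oligo(dT) RT → PCR with reporter-specific primers → 6-FAM primer extension → HpaI cut → CE. Bidirectional fit vs DMSO.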

A short description of test [16]: ATG_M_19_TRANS: Attagene TRANS-FACTORIAL HepG2 Assay for M19 Transcription Factor (Internal Marker) (AID 2282974). The settings on record: HepG2 Attagene TRANS-FACTORIAL M19 internal marker reporter. In a few lines: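 Fluorescence of 6-FAM-labelled reporter cDNA fragments, separated by capillary electrophoresis, served as the readout. These derived from HepG2 cells carrying transfected GAL4-UAS reporter units after 24 h dosing, with DMSO as negative control.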

The target of test [17] is Estrogen receptor (Homo sapiens) (UniProt P03372). The test is described as follows: ATG_ERa_TRANS: Attagene TRANS-FACTORIAL HepG2 Assay for human Estrogen Receptor alpha (ERa) (AID 2282970). The settings on record: HepG2 Attagene TRANS ERa GAL4 reporter, mRNA. The procedure, abridged:
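Multiplexed cell-based reporter format in HepG2: chimeric ERa-Gal4 protein drives GAL4-UAS reporter transcription. Fluorescent reporter mRNA quantified by capillary electrophoresis 24 hours after dosing; endpoint fitted as signal gain against DMSO.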

The target of test [18] is Steroid hormone receptor ERR1 (Homo sapiens) (UniProt P11474). The test is described as follows: ATG_ERRa_TRANS: Attagene TRANS-FACTORIAL HepG2 Assay for human Estrogen-Related Receptor alpha (ERRa) (AID 2282971). The settings on record: HepG2 Attagene TRANS reporter, ERRa transactivation. The procedure, abridged:
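Signal gain relative to DMSO for an ERRa-Gal4 chimeric receptor, read as reporter mRNA by RT-PCR/capillary electrophoresis. Human HepG2 liver cells, transient multiplex reporter transfection, 24 h chemical exposure.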

Test [19] deals with Estrogen-related receptor gamma (Homo sapiens) (UniProt P62508). The test is described as follows: ATG_ERRg_TRANS: Attagene TRANS-FACTORIAL HepG2 Assay for human Estrogen-Related Receptor gamma (ERRg) (AID 2282977).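 Also: hits increase reporter signal over DMSO so potencies reflect activators.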 The settings on record: HepG2 Attagene TRANS reporter, ERRg transactivation. The procedure, abridged: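 HepG2 cells transiently transfected with multiplexed GAL4-UAS reporter units and chimeric NR-Gal4 constructs were exposed to test chemicals for 24 h. Reporter mRNA was measured by RT-PCR, 6-FAM primer extension, HpaI digestion and capillary electrophoresis; gain-of-signal versus DMSO.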

In test [20] the target is Nuclear receptor subfamily 4 group A member 2 (Homo sapiens) (UniProt P43354). The test is described as follows: ATG_NURR1_TRANS: Attagene TRANS-FACTORIAL HepG2 Assay for human Nuclear Receptor Related Protein 1 (NURR1) (AID 2282985). The settings on record: HepG2 Attagene TRANS reporter, mRNA readout. The procedure, abridged:
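HepG2 / transient MRTU transfection / 24 h compound exposure / RT-PCR + CE fluorescence of reporter mRNA / gain-of-signal vs DMSO.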

Where “and” joins values, the source holds several entries; their conditions need not be identical. Equal values may be shown once. Inconclusive results are not listed. More than one record can exist for a structure, and the calls need not agree. Calls of active or inactive are those of the source. The calls were made as follows, unless noted: active = hit-call score of the fitted dose curve at least 0.9, where 1 is the maximum; inconclusive = response in the unintended direction; inactive = score below 0.9.

Chain of Nuclear receptor subfamily 1 group I member 3 (Homo sapiens) (Q14994 whole entry, looked up, the tested form may be a part): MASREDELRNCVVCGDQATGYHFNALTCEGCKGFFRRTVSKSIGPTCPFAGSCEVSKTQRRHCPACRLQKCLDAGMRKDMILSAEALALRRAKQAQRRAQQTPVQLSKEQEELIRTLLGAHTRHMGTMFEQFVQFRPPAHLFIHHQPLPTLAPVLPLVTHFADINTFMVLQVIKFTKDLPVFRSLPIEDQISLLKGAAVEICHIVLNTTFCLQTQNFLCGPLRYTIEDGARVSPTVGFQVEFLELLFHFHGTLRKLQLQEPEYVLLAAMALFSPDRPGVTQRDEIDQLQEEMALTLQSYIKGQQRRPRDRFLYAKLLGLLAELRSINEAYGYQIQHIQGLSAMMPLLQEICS
Chain of Bile acid receptor (Homo sapiens) (Q96RI1 whole entry, looked up, the tested form may be a part): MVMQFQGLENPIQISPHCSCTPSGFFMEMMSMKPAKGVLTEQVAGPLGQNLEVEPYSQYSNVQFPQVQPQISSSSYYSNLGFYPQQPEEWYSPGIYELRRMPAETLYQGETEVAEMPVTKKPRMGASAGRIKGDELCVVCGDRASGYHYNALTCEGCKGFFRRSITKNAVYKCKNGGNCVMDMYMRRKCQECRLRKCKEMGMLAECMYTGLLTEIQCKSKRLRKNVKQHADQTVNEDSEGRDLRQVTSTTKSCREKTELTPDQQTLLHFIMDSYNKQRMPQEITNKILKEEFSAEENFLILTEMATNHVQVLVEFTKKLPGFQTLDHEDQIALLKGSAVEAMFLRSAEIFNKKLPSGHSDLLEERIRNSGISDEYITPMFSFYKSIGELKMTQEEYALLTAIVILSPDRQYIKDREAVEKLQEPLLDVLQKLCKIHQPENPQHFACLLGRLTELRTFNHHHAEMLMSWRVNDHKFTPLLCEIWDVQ
Chain of Transcriptional activator Myb (Homo sapiens) (P10242 whole entry, looked up): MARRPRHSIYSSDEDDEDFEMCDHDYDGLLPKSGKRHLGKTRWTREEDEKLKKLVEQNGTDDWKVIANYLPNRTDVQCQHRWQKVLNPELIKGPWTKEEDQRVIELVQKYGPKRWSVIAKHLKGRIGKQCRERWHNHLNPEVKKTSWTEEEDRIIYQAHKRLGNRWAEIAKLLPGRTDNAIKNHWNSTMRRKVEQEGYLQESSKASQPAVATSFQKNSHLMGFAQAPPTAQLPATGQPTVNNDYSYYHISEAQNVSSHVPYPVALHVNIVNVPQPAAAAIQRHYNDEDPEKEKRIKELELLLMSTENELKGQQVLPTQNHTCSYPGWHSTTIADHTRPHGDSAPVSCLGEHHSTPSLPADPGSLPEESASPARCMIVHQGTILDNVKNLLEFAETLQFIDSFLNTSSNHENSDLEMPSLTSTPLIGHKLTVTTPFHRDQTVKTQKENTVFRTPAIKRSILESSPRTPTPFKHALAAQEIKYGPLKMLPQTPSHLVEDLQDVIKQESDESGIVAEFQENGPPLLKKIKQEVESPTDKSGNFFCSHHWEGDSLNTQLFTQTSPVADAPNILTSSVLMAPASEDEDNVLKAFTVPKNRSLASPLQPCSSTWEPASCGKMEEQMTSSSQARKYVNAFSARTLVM
Chain of Glucocorticoid receptor (Homo sapiens) (P04150 whole entry, looked up, the tested form may be a part): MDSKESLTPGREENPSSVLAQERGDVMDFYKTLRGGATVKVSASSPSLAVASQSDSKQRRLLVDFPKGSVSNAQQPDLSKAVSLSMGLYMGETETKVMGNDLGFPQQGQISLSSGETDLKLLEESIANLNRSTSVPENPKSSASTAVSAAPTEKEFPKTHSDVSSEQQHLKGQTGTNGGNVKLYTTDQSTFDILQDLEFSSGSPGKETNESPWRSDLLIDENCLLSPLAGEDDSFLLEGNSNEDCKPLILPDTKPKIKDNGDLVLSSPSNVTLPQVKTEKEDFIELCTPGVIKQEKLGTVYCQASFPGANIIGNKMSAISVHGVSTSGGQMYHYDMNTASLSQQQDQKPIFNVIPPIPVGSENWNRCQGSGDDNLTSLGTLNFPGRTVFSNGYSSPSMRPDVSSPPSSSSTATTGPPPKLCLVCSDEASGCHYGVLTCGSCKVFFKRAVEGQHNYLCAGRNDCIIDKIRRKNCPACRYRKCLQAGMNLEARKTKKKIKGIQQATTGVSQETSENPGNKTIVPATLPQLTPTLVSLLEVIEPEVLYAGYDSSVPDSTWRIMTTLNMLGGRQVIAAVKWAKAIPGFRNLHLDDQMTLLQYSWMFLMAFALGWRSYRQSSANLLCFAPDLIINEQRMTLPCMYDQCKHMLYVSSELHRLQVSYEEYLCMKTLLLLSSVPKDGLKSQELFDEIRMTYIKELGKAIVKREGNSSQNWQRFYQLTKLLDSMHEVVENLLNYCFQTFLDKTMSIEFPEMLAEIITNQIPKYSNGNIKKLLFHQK
Chain of Oxysterols receptor LXR-beta (Homo sapiens) (P55055 whole entry, looked up, the tested form may be a part): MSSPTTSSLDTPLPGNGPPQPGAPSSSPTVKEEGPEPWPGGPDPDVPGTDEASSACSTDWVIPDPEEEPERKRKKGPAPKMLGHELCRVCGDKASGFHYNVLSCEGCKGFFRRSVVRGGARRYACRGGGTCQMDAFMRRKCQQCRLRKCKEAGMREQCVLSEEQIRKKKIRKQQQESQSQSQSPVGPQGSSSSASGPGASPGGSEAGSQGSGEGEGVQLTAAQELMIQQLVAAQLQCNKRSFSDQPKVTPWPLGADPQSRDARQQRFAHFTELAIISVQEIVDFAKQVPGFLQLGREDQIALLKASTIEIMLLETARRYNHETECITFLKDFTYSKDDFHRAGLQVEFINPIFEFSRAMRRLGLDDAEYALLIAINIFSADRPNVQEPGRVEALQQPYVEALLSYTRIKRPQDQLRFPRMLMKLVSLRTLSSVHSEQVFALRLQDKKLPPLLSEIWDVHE
Chain of Oxysterols receptor LXR-alpha (Homo sapiens) (Q13133 whole entry, looked up, the tested form may be a part): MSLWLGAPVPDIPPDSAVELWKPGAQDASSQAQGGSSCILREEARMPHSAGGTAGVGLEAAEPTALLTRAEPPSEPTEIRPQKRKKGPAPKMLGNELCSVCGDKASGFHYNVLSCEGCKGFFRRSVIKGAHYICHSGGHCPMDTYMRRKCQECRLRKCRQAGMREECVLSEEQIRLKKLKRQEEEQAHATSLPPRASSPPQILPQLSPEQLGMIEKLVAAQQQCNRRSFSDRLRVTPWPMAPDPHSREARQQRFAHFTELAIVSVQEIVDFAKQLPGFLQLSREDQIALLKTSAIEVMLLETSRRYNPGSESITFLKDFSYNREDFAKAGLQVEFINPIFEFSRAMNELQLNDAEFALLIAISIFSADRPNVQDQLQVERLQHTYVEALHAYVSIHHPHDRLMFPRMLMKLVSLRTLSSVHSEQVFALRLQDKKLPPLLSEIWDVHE
Chain of Hepatocyte nuclear factor 4-alpha (Homo sapiens) (P41235 whole entry, looked up, the tested form may be a part): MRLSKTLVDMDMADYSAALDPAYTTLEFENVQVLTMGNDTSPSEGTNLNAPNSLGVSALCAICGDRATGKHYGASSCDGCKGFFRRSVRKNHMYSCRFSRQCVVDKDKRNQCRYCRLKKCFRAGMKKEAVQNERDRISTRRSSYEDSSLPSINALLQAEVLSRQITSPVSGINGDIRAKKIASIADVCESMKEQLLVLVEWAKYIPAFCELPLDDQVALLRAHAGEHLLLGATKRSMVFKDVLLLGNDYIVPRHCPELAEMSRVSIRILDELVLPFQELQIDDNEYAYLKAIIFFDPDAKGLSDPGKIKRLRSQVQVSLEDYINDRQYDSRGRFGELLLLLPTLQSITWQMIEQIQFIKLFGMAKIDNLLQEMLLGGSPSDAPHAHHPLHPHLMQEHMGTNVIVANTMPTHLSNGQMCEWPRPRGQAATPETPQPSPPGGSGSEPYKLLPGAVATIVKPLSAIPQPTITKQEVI
Chain of Nuclear respiratory factor 1 (Homo sapiens) (Q16656 whole entry, looked up): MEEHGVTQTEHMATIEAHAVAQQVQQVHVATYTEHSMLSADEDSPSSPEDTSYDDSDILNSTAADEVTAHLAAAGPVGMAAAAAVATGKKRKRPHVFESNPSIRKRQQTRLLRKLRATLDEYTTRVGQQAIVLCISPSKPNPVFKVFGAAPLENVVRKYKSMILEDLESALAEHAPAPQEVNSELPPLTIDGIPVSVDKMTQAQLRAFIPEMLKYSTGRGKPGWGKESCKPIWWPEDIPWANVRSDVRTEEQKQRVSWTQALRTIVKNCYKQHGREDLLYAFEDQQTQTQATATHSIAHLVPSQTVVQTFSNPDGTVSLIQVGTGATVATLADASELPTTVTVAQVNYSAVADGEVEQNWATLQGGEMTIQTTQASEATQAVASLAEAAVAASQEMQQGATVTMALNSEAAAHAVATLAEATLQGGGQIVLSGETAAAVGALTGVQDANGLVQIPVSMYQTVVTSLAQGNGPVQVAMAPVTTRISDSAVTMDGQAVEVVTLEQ
Chain of X-box-binding protein 1 (Homo sapiens) (P17861 whole entry, looked up): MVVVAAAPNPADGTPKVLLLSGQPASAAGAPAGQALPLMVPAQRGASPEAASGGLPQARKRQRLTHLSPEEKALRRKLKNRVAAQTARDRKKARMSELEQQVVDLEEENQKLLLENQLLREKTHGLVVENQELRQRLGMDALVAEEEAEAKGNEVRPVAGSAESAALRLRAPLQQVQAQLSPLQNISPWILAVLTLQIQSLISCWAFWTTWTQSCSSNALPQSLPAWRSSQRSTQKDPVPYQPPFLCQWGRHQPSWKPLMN
Chain of Steroid hormone receptor ERR1 (Homo sapiens) (P11474 whole entry, looked up, the tested form may be a part): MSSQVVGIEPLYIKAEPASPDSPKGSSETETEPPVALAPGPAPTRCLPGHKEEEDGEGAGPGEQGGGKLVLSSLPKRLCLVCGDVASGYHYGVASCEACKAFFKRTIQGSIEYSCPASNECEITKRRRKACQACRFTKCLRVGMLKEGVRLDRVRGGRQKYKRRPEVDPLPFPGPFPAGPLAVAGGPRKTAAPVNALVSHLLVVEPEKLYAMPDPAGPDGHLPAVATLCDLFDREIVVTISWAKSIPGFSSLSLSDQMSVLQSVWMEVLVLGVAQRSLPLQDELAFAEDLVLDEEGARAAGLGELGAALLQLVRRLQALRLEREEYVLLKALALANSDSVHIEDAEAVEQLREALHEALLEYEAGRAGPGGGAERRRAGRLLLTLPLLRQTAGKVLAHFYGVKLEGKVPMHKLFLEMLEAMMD

Consider `CC(C)(C)c1ccc(O)c(O)c1`, for which the outcome in test [1], in [2], in test [4], in test [5], in test [6] and in [7] was inactive. For the same molecule, the outcome in test [8], in test [9], in test [10], in [11], in [12] and in test [13] was inactive. The outcome in [14] and in test [15] was inactive. Also, the concentration at half-maximal activity (AC50) is 100 µM (active) and 46.6 µM (active) and 42.3 µM (active) in test [2]; 4.28 µM (active) [middle of 5 runs] in test [3].

As to `C[C@]12CC[C@@H]3c4ccc(O)cc4CC[C@H]3[C@@H]1C[C@@H](O)[C@@H]2O`, the result in [1], in [2], in [3], in test [5], in test [16] and in test [6] was inactive. For the same molecule, the molecule was classed as inactive in [7], in test [9], in test [11], in test [12], in test [13] and in test [14]. The molecule was classed as inactive in test [15]. The AC50 in test [3] was 27.1 µM (active).

Consider `C/C=C/C(=O)C1=C(C)CCCC1(C)C`, for which the outcome in test [1], in [2], in test [4], in [17], in test [18] and in test [6] was inactive. In addition, the molecule was called inactive in test [19], in test [7], in [8], in [9], in test [12] and in test [13]. The outcome in [14] and in test [15] was inactive. For the same molecule, the half-maximal activity concentration (AC50) in test [3] is 7.43 µM (active); in test [5] it was 34.6 µM (active); in [11], 159 µM (active); in test [20], 152 µM (active).

Broadly, the AC50 is the midpoint of the concentration-response curve, whichever way the signal moves.
